Source: PubChem BioAssay
This is a sample that favours compounds with a hit; in the whole collection about 0.81% have one here.
COUP-TFII inh: blocks human COUP-TFII nuclear receptor; HEK293T NGFI-A luciferase reporter, luminescence; inhibition, % at 8.6 µM; hit rate 0.7% among 370,000;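 active means inhibition above a per-plate cutoff, mean inhibition of test wells between control levels plus 3 SD, cut at about 38% in these data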;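 further: cells cotransfected with COUP-TFII expression vector driving the NGFI-A reporter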
LRH-1 inv ag: NR5A2 inverse agonism in reporter assay; hit rate 0.13% among 360,000; AID 602396; HEK293T StAR-luciferase reporter, LRH-1 transfected, 24 h; inhibition, % at 3.6 µM; O00482;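 active means inhibition above the mean inhibition of all tested compounds plus 3 SD, cut at about 73% in these data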
Target sequence (O00482 whole entry, looked up): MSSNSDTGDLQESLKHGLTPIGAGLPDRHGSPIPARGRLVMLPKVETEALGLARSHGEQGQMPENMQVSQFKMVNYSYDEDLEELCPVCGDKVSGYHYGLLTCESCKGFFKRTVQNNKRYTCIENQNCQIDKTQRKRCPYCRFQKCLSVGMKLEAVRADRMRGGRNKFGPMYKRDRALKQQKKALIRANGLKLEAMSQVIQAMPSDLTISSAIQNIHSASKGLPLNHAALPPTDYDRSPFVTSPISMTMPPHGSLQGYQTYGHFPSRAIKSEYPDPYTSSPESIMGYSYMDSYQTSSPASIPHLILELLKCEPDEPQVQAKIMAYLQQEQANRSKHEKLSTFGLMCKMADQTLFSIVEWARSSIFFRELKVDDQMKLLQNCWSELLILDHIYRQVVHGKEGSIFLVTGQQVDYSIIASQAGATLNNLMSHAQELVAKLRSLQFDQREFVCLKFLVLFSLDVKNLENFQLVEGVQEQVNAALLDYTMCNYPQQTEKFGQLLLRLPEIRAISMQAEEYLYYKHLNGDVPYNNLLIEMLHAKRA
NCOA1 inh: inhibits human SRC1 coactivator. Q15788. HEK293 GAL4-SRC1 luciferase reporter, luminescence. inhibition, % at 3.6 µM. hit rate 0.12% among 360,000;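 active means inhibition above the campaign mean plus 3 SD, with each screening campaign given its own cutoff, cut at about 60% in these data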
NCOA3 inh: inhibits human SRC3 coactivator; hit rate 0.17% among 360,000; Q9Y6Q9; HEK293 GAL4-SRC3 luciferase reporter, luminescence; inhibition, % at 3.6 µM; AID 588352;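 active means inhibition above a per-campaign cutoff, the mean of all compounds plus 3 SD, cut at about 60% in these data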;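 further: higher means less SRC3-driven luciferase light from the GAL4 reporter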
SRC2 inh: inhibits human steroid receptor coactivator 2. Q15596. HEK293 GAL4-SRC2 luciferase reporter, luminescence. inhibition, % at 9 µM. hit rate 0.17% among 370,000;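 active means inhibition above the mean inhibition of all tested compounds plus 3 SD, set per campaign, cut at about 52% in these data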
VP16 Luc counter: counter-screen for COUP-TFII antagonists: inhibitors of VP16 | shares compounds with COUP-TFII inh | HEK293 Gal4-VP16 luciferase reporter, luminescence | inhibition, % at 8.5 µM | hit rate 25% among 2,500; in the data active means inhibition above about 13%
NR2F2 inh conf: confirmation of human COUP-TFII (NR2F2) inhibitors | shares compounds with COUP-TFII inh | HEK293 NGFI-A luciferase reporter, luminescence | inhibition, % at 8.5 µM | hit rate 45% among 2,500;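 active means mean inhibition over three repeats above a set limit taken from the earlier primary screen, cut at about 38% in these data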
Numbers stand for hits; n = inactive; x = no result given.

SMILES | COUP-TFII inh | LRH-1 inv ag | NCOA1 inh | NCOA3 inh | SRC2 inh | VP16 Luc counter | NR2F2 inh conf
COc1ccc(C(=O)N2CCN(c3ccc([N+](=O)[O-])c(NCCc4ccc(OC)c(OC)c4)c3)CC2)cc1 | 39 | n | n | n | n | n | 89
Cc1ccc(Cn2cc(CN3[C@H](c4ccccc4)COc4cc(Br)ccc4S3(=O)=O)nn2)cc1 | n | x | x | x | n | x | x
O=C(Nc1nc2ccccc2[nH]1)c1ccccc1F | 62 | n | n | 64 | 65 | 33 | 48
CC(C)(C)[C@H]1C=C(C(=O)Nc2ccccc2)O[C@@H](OCCCCO)C1 | 63.5 | n | n | n | n | n | n
CS(=O)(=O)N(CCc1ccccc1)CC(=O)N1CCN(Cc2ccc3c(c2)OCO3)CC1 | n | n | n | n | n | x | x
O=C(Nc1cc(Sc2nc3ccccc3s2)cc([N+](=O)[O-])c1)c1ccccc1 | n | n | n | n | n | x | x
COc1ccccc1CN1CCN(Cc2ccc3ccccc3c2)CC1 | n | n | n | n | n | x | x
CC(=O)Nc1ccc(SCC(=O)c2cc(C)n(-c3ccccc3)c2C)cc1 | 54.2 | n | n | n | n | 22.9 | 40.4
Cc1ccc2[nH]cc(/C=C/c3cc[n+](C)cc3)c2c1 | 42.9 | n | n | n | n | n | n
Cc1ccc(S(=O)(=O)NCC(=O)NCc2ccncc2)cc1 | n | n | n | n | n | x | x
O=C(NCC1COCCO1)C1CCN(S(=O)(=O)c2cccc3ccccc23)CC1 (centres undefined) | n | x | x | x | n | x | x
Cc1ccc(-n2ncc3c2CCCC3NC(=O)c2ccoc2)cc1C (centres undefined) | n | n | n | n | n | x | x
CC(CNC(=O)c1cc(COc2ccc3ncccc3c2)on1)c1ccccc1 (centres undefined) | 46 | n | n | n | n | n | n
Cc1nc(C)c(-c2ccc(SCC(=O)Nc3cccc(Cl)c3)nn2)s1 | 53 | n | n | n | n | n | n
Cc1ccc(C(=O)N2CCN(c3ccc(F)cc3)CC2)cc1S(=O)(=O)N1CCCCC1 | 48.9 | n | n | n | n | n | n
COC(=O)[C@]12C[C@H](CC(=O)N3CCN(C(=O)c4ccco4)CC3)C(=O)N(Cc3ccc(Cl)cc3Cl)C1=C[C@H](C(C)(C)C)O[C@@H]2C | n | x | x | x | n | x | x
CCOC(=O)c1[nH]c2c(c1C)C(=O)CC(c1ccc(OC)c(OC)c1)C2 (centres undefined) | n | n | n | n | n | x | x
O=C(NCCc1cccc(Cl)c1)c1ccc(OC2CCN(Cc3ccccn3)CC2)cc1 | 61.1 | n | n | n | n | n | 40.1
Nc1nc2ccccc2cc1C(=O)NCc1ccc(-c2ccccc2)cc1 | 64.6 | n | x | x | n | n | 67.9
CN(C)c1ccc(C=Cc2nccc3ccccc23)cc1 | n | n | n | n | n | x | x
Cc1ccccc1C(=O)NC1CCCCN(Cc2cccc(F)c2)C1=O (centres undefined) | n | x | x | x | n | x | x
Nc1ccc(C(=O)N/N=C/c2sc(N3CCOCC3)nc2-c2ccccc2)cc1 | n | n | n | n | n | x | x
C=CCNC(=O)CN(C(=O)Cc1cccc(OC(F)(F)F)c1)c1cccc(Br)c1 | n | x | x | x | n | x | x
CCCCCc1ccc(OCCC[n+]2ccccc2)c(CCCCC)c1 | 56.7 | n | n | 66.1 | n | 14.4 | n
O=C(NCCc1c[nH]c2ccccc12)c1ccc2c(c1)ncn2C1CCCCC1 | n | x | x | x | n | x | x
SMILES | COUP-TFII inh | LRH-1 inv ag | NCOA1 inh | NCOA3 inh | SRC2 inh | VP16 Luc counter | NR2F2 inh conf
Cc1ccc(NS(=O)(=O)c2ccc(C(=O)N3CCN(c4ncccn4)CC3)cc2)cc1 | 39.1 | n | n | n | n | n | n
COc1cc(C#Cc2c(-c3cncn3C)n(C)c3ccc(-c4cnc(OC)nc4)cc23)cc(OC)c1 | 44.7 | n | n | n | n | n | n
CCOC(=O)CC[C@H]1CC[C@]2(CCCN(S(=O)(=O)c3ccccc3)C2)O1 | n | x | x | x | n | x | x
COc1ccc(CN(C)Cc2nc(Cc3cccc(F)c3)no2)c2cccnc12 | 60 | n | n | n | n | n | 47
Cc1nccn1-c1ccc(NC(=O)[C@@H](Cc2ccccc2)NC(=O)[C@H]2O[C@@H](n3ccc(=O)[nH]c3=O)[C@H](O)[C@@H]2O)cc1 | n | x | x | x | n | x | x
Cc1cc(S(=O)(=O)c2ccc(Cl)cc2)nc(S(=O)(=O)c2ccc(Cl)cc2)c1C#N | 45 | n | n | n | n | 56 | 62
Cn1c(=O)c2[nH]c(CCCCCCCc3nc4ccccc4[nH]3)nc2n(C)c1=O | 55 | n | n | n | n | n | n
C[C@@H]1C[C@H]2O[C@@H]2/C=C\C=C\C(=O)Cc2cc(O)cc(O)c2C(=O)O1 | 86 | x | x | x | 55 | 38 | n
O=C(/C=C/Nc1ccccc1Br)c1ccccn1 | 68.5 | n | n | n | 81.1 | 61.2 | 79.6
Cc1cc(C(=O)COC(=O)c2ccccc2NCCO)c(C)n1CC1CCCO1 (centres undefined) | 44 | n | n | n | n | n | n
COc1ccc(-c2noc(CCCC(=O)Nc3ccc(C(N)=O)cc3)n2)cc1 | 54.9 | n | n | n | 64.7 | 39.3 | n
CCOC(=O)C(Cc1ccccc1)P(=O)(OCC)OCC (centres undefined) | n | x | x | x | x | x | x
Cc1c(C(=O)NCc2ccc(C(F)(F)F)cc2)sc(=O)n1Cc1ccc(S(=O)(=O)N(C)C)cc1 | 42 | n | n | n | n | n | n
CCOc1ccc(C2NC(=O)NC(C)=C2C(=O)OCc2ccccc2)cc1 (centres undefined) | n | n | n | n | n | x | x
CCOc1ccc(CN2CCN(S(=O)(=O)c3ccc(NC(C)=O)cc3)CC2)cc1 | 48 | n | n | n | n | n | n
CCN(CC)S(=O)(=O)c1ccc(NC(=O)c2ccc(CN3CCOCC3)cc2)cc1 | 71 | n | n | n | n | n | 64
COC(=O)C1=C(C)N(CCCC(=O)O)C(=O)NC1c1ccccc1OS(=O)(=O)c1ccccc1[N+](=O)[O-] (centres undefined) | n | n | n | n | n | x | x
CC(C)c1ccc(NC(=O)O[C@H]2CC[C@@]34CCCN3C(=O)CCC[C@H]4[C@H]2C)cc1 | n | x | x | x | x | x | x
Cc1ccc(-c2csc(N3CCN(CCCn4c(C(F)(F)F)nc5ccccc54)CC3)n2)cc1 | n | n | n | n | n | x | x
Cc1c(C(=O)N(Cc2ccc(F)cc2)C2CCS(=O)(=O)C2)oc2ccccc12 (centres undefined) | n | 94 | n | n | n | x | x
CCOc1ccc(CCNC(=O)C2CCCCC2)cc1OCC | n | x | x | x | x | x | x
CC1(C)CC1C(=O)Nc1ccc([N+](=O)[O-])cc1Br (centres undefined) | n | n | n | n | n | x | x
O=C(CCc1nc(-c2ccccc2F)no1)NCCc1ccccc1F | n | x | x | x | n | x | x
O=C(c1ccccc1)c1ccc(Cn2cc(CCCO)nn2)cc1 | 37 | n | n | n | n | n | n
CCOC(=O)C1(Cc2ccc(OC)cc2)CCN(C(=O)c2sc(C)nc2C)CC1 | n | n | n | n | n | x | x
SMILES | COUP-TFII inh | LRH-1 inv ag | NCOA1 inh | NCOA3 inh | SRC2 inh | VP16 Luc counter | NR2F2 inh conf
Cc1ccc(C(=O)Nc2nc3ccccc3[nH]2)cc1 | 49 | n | n | n | n | n | n
CCOC(=O)[C@]12CCCC=C1N(CCCOC)C(=O)[C@@H]2CC(=O)NCc1ccccc1 | n | x | x | x | n | x | x
CS(=O)(=O)N(CCC#N)Cc1ccc(/C=C2\C(=O)Nc3ccccc32)o1 | 37.5 | n | n | n | n | n | n
COC(=O)C1CN(C2CCCC2)CCS(=O)(=O)N1Cc1ccccc1 (centres undefined) | n | x | x | x | n | x | x
Cc1csc(NC(=O)Cc2nn(C)c(=O)c3ccccc23)n1 | 45 | n | n | n | n | n | n
C/C(=C\c1ccccc1F)C(=O)c1c(C)cc(C)[nH]c1=O | n | n | n | n | n | x | x
CN1[C@@H](Cc2ccccc2)COc2cccc(N3CCCC3)c2S1(=O)=O | n | x | x | x | n | x | x
Cc1cc(C(=O)COc2ccccc2C(N)=O)c(C)n1CC1CCCO1 (centres undefined) | 57 | n | n | n | n | n | 39
